Assay outcomes (PubChem BioAssay)
Rows were chosen to be rich in hits. Some 3.8% of all compounds tested hit in one or more screens of this group.
MBNL1-CUG inh: blocks human MBNL1 binding to CUG repeat RNA; Q9NR56; TR-FRET MBNL1-His/biotin-(CUG)12 binding, 665/545 ratio; Potency, µM (top dose mostly 57.5 µM), for the others: top-dose activity change, negative = inhibition, hits mostly inhibitors; 280,000 tested, 0.036% active; active = well fitted inhibition curve with a large enough effect in the signal ratio, with a control signal flat, not every such curve was filed as active; inconclusive = small, poorly fitted or top-dose-only effect, or effect the other way, or a change in a side signal; inactive = no such curve, though single readings can be large or run the other way; the % refers to the signal ratio; also: potency is read from the fitted curve at half-maximal effect; % is scaled to controls: 0 for no effect and ±100 for the full control effect
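Compounds (final 92 nM to 58 uM) are added to His-tagged MBNL1 and biotin-(CUG)12, then terbium anti-His antibody and streptavidin-XL665 (5 nM final). After 60 min at room temperature, the 665/545 nm ratio is read.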
KCNH2 WT inh: blocks the wildtype human KCNH2 potassium channel. U2OS, BacMam KCNH2, thallium flux FluxOr; hits give low values. 340,000 tested, 0.37% active. AID 720551. activity change, % at 1.84 µM;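 active = maximum activity change below -70%; inconclusive = maximum activity change between -70% and -50%; inactive = maximum activity change above -50%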; also: % is scaled to controls: 0 for no effect and ±100 for the full control effect
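U2OS cells transduced with wild-type KCNH2 virus are loaded with FluxOr dye for 45 min, and thallium flux is measured in kinetic reads before and after stimulation buffer. Rate constants are normalized to DMSO controls.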
PLK1 PBD block: blocks phosphopeptide binding to human PLK1 polo-box domain; Plk1 PBD binding of FITC phosphopeptide, fluorescence polarization; Potency, µM, without a hit: max response, negative = inhibition, actives largely listed as inhibitors; 360,000 tested, 2.8% active; AID 720504; also: potency is read from the fitted curve at half-maximal effect; series mostly up to about 57 µM; % is scaled to controls: 0 for no effect and ±100 for the full control effect; nearly all actives have a fitted effect of over 65% in size
Target sequence (P53350 whole entry, looked up, the tested form may be a part): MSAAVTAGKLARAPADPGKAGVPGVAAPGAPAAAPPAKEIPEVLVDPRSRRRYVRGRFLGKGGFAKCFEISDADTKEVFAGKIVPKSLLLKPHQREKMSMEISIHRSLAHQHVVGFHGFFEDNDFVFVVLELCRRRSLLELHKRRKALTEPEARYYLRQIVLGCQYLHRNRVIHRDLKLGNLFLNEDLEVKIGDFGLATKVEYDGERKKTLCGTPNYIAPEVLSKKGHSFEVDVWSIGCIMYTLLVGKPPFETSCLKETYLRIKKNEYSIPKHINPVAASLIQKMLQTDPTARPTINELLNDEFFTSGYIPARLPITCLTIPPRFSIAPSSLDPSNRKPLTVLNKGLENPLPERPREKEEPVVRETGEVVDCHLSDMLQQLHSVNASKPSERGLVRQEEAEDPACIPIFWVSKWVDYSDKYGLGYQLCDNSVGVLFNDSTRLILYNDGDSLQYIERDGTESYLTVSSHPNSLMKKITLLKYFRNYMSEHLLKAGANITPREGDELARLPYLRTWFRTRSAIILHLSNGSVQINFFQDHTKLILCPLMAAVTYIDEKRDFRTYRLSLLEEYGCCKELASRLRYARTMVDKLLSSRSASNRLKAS
CBFb-RUNX1 inh: inhibitors of human CBF-beta and RUNX1 interaction; Q01196+Q13951; AlphaScreen CBFb-His/RUNX1-biotin binding, biochemical; Potency, µM (titrated, usually from 59.8 µM), for inactives: at the top dose activity, negative = inhibition, most hits filed as inhibitors; 230,000 tested, under 10 active; AID 1477; also: % of control where 0% means no effect
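Interaction loss through any mechanism counts as activity. Pre-formed complex of His-CBF-beta and biotin-RUNX1 (30 nM apiece) is incubated with compound 15 min, then with 50 ng nickel and 50 ng streptavidin beads for 90 min before AlphaScreen detection.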
KCNH2 3.1 inh: KCNH2 3.1 (human) potassium channel inhibition; AID 720553; U2OS KCNH2 3.1, thallium flux FluxOr; hits give low values; 340,000 tested, 0.95% active; activity change, % (tested at about 1.8 µM);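 active = maximum activity change below -70%; inconclusive = maximum activity change from -70% to -50%; inactive = maximum activity change above -50%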;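 also: thallium influx rate constant from kinetic fluorescence after stimulation buffer; % is scaled to controls: 0 for no effect and ±100 for the full control effect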
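Channel expression came from 3.1 mutant virus (1.77 x 10^8 /mL) applied to suspended U2OS cells for 4 h. Flux was tracked with FluxOr dye plus Red40 quencher, and kinetic rate constants normalized to controls.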
VDR inhibitor: inhibitors of human vitamin D receptor. 400,000 tested, 0.93% active. Potency, µM, without a hit: max response, negative = inhibition, actives largely listed as inhibitors. VDR-SRC2-3 peptide fluorescence polarization, 2 h. AID 504847; also: potency is read from the fitted curve at half-maximal effect; % is scaled to controls: 0 for no effect and ±100 for the full control effect
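Measured by FP: displacement of SRC2-3 coactivator peptide from VDR by library compounds, following a two-hour ambient incubation.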
An asterisk follows results filed as active; ! = not confirmed by another sample. Unless noted, calls follow the shape of the dose curve; as a rule, active = well fitted curve in the direction sought with a large enough effect; inconclusive = small, poorly fitted or top-dose-only effect, or another doubt; inactive = no such curve, though single readings can be large; an effect the other way counts as inactive or inconclusive.

What do the screens show for `O=c1[nH]cc(C#Cc2ccccc2)c2ncncc12`?
VDR inhibitor: 4.1%

What do the screens show for `CC[C@]1(O)C[C@H]2CN(CCc3c([nH]c4ccccc34)[C@@](C(=O)OC)(c3cc4c(cc3OC)N(C=O)[C@H]3[C@@](O)(C(=O)OC)[C@H](OC(C)=O)[C@]5(CC)C=CCN6CC[C@]43[C@@H]65)C2)C1`?
VDR inhibitor: -19.4%

What do the screens show for `Cn1c(CNC(=O)c2ccccc2)nnc1SCC(=O)Nc1nccs1`?
MBNL1-CUG inh: -1.1%; KCNH2 WT inh: -5.7; PLK1 PBD block: 3.36µM*; CBFb-RUNX1 inh: 0.3%; KCNH2 3.1 inh: 17.4; VDR inhibitor: inconclusive

What do the screens show for `Cc1ccc(C)c2c1CCC(=Cc1ccccc1[N+](=O)[O-])C2=O`?
KCNH2 WT inh: -17.9; PLK1 PBD block: -7.1%; KCNH2 3.1 inh: -5.6

What do the screens show for `Cc1ccc(CSCC(=O)N2CCOCC2)cc1`?
MBNL1-CUG inh: -1.9%; KCNH2 WT inh: -2.2; PLK1 PBD block: 2.99µM*; CBFb-RUNX1 inh: -13.5%; KCNH2 3.1 inh: -0.7; VDR inhibitor: -18.8%

Results for CCn1c(=O)cc(OCC(=O)O)c2ccccc21 ?
MBNL1-CUG inh: -8.9%; KCNH2 WT inh: -9.8; PLK1 PBD block: -4.1%; CBFb-RUNX1 inh: -2.3%; KCNH2 3.1 inh: -19.9; VDR inhibitor: -6.9%

What do the screens show for `O=C(Nc1ccccc1Oc1cccnc1)C1CCCN(C/C=C/c2ccccc2)C1` (stereo unspecified)?
MBNL1-CUG inh: -2.5%; KCNH2 WT inh: -19.2; PLK1 PBD block: -9.7%; KCNH2 3.1 inh: -85.0*; VDR inhibitor: -1.3%

How did Cc1sc2ncn(CC(=O)N3CCN(c4cccc(Cl)c4)CC3)c(=O)c2c1S(=O)(=O)N1CCN(c2ncccn2)CC1 do in these assays?
VDR inhibitor: 4.5%

How did O=C1NN(c2ccccc2)C(=O)C1=Cc1ccccc1 do in these assays?
KCNH2 WT inh: -2.3; PLK1 PBD block: 10.6µM*; KCNH2 3.1 inh: 0.1

What do the screens show for `Cc1ccc(-c2noc(CN(C(=O)c3ccc(C(C)(C)C)cc3)C(C)C)n2)cc1`?
VDR inhibitor: -3.2%

How did NC(=O)SCC(=O)Nc1ccc(Cl)cc1 do in these assays?
MBNL1-CUG inh: 2.0%; KCNH2 WT inh: -2.7; PLK1 PBD block: -17.0%; CBFb-RUNX1 inh: 1.4%; KCNH2 3.1 inh: -0.5; VDR inhibitor: 28.2µM*

What do the screens show for `CCCc1nc(SCC(=O)c2ccc3c(c2)NC(=O)CO3)[nH]c(=O)c1CC`?
KCNH2 WT inh: 4.3; PLK1 PBD block: 18.9µM*; KCNH2 3.1 inh: 25.0; VDR inhibitor: inconclusive

Results for Cn1c(C(=O)NCc2ccc(F)cc2)cc2cc(S(=O)(=O)N3CCCCC3)ccc21 ?
VDR inhibitor: 8.7%

How did COc1ccc(N2CCN(c3cc(C)c4ccc(O)cc4n3)CC2)cc1 do in these assays?
MBNL1-CUG inh: -4.4%; KCNH2 WT inh: 35.7; PLK1 PBD block: 5.5%; CBFb-RUNX1 inh: -14.7%; KCNH2 3.1 inh: -25.9; VDR inhibitor: 9.1%

Results for O=C(O)Cc1c[nH]c2ccc(O)cc12 ?
KCNH2 WT inh: -8.4; PLK1 PBD block: 4.7%; CBFb-RUNX1 inh: 3.5%; KCNH2 3.1 inh: 7.3; VDR inhibitor: 50.1µM*!

How did CCOC(=O)c1c(N)sc(C(=O)N(CC)CC)c1C do in these assays?
MBNL1-CUG inh: 2.9%; KCNH2 WT inh: 8.5; PLK1 PBD block: -20.7%; CBFb-RUNX1 inh: 1.9%; KCNH2 3.1 inh: 3.6; VDR inhibitor: 6.1%

What do the screens show for `COc1ccc(C2/C=C\CN(C(=O)C3CCCC3)C(C)C(=O)N2Cc2ccc(F)cc2)cc1` (stereo unspecified)?
CBFb-RUNX1 inh: -4.9%; VDR inhibitor: -14.0%

What do the screens show for `Cc1cc(C)nc(N/N=C/c2sccc2C)n1`?
MBNL1-CUG inh: 9.6%; KCNH2 WT inh: 16.8; PLK1 PBD block: 18.9µM*; CBFb-RUNX1 inh: 1.9%; KCNH2 3.1 inh: 5.0; VDR inhibitor: inconclusive

Results for O=C(c1ccc2c(c1)N(Cc1ccc(Cl)cc1)C(=O)c1ccccc1S2(=O)=O)N1CCCCCC1 ?
VDR inhibitor: -4.1%
